Test [1] is described as follows: ATG_E_Box_CIS: Attagene CIS-FACTORIAL HepG2 Assay for human Enhancer Box (E-box) (AID 2282936). Particulars: HepG2 E-box cis-reporter transcription, actives raise or lower the signal. Summed up:
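DMSO served as negative control and baseline for bidirectional fitting. Human hepatoma HepG2 cells, transiently transfected with cis-reporter constructs, were dosed 24 h; reporter mRNA read by RT-PCR and capillary electrophoresis.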

Test [2] can be described thus: ATG_M_61_CIS: Attagene CIS-FACTORIAL HepG2 Assay for M61 Transcription Factor (Internal Marker) (AID 2282937). Particulars: HepG2 Attagene CIS-FACTORIAL M61 internal marker reporter; actives raise or lower the signal. The method, boiled down: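 HepG2 cells transiently transfected with multiplexed cis-promoter reporter units reporting endogenous transcription factor activity, measured 24 h after dosing. Reporter mRNA quantified by RT-PCR and capillary electrophoresis; bidirectional fit against DMSO baseline.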

Test [3] in a line: ATG_EGR_CIS: Attagene CIS-FACTORIAL HepG2 Assay for human Early Growth Response 1 (EGR1) (AID 2282938). Particulars: HepG2 Attagene CIS-FACTORIAL EGR reporter mRNA; actives raise or lower the signal. Summed up:
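HepG2 cells transiently transfected with cis-element-driven multiplexed reporter units, dosed for 24 h. EGR1-element reporter mRNA quantified by RT-PCR, 6-FAM labelling, HpaI digestion and capillary electrophoresis; bidirectional fit versus DMSO.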

Test [4] can be described thus: ATG_M_19_CIS: Attagene CIS-FACTORIAL HepG2 Assay for M19 Transcription Factor (Internal Marker) (AID 2282939). Particulars: HepG2 Attagene CIS-FACTORIAL M19 internal marker reporter; actives raise or lower the signal. The method, boiled down:
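Chemical-treated HepG2 (24 h) with MRTU constructs; reporter transcripts detected by fluorescent RT-PCR fragment analysis on capillary electrophoresis. Internal background marker, DMSO as baseline.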

A short description of test [5]: ATG_ERE_CIS: Attagene CIS-FACTORIAL HepG2 Assay for Estrogen Response Element (ERE) (AID 2282940). The settings on record: HepG2 ERE cis-reporter, Attagene RNA transcript; actives raise or lower the signal. The method, boiled down: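 Human liver cells (HepG2) bearing transiently transfected, promoter-regulated reporter units were exposed 24 h. Reporter mRNA induction was detected by capillary electrophoresis of labelled RT-PCR products and fitted bidirectionally to DMSO.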

A short description of test [6]: ATG_Ets_CIS: Attagene CIS-FACTORIAL HepG2 Assay for human Erythroblast Transformation Specific (ETS) (AID 2282941). The settings on record: HepG2 ETS cis-reporter transcription, actives raise or lower the signal. The method, boiled down:
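Human HepG2 hepatoma cells were transiently transfected with promoter-driven reporter constructs and treated for 24 hours. Reporter transcripts were quantified by RT-PCR with fluorescent primer extension; bidirectional curve fitting used DMSO as reference.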

Test [7] deals with Hepatocyte nuclear factor 3-beta (Homo sapiens) (UniProt Q9Y261). The test can be described thus: ATG_FoxA2_CIS: Attagene CIS-FACTORIAL HepG2 Assay for human Forkhead box A2 (FOXA2) (AID 2282942). Particulars: HepG2 cis-reporter transcription factor activity, 24 h; actives raise or lower the signal. The method, boiled down:
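HepG2 transiently transfected with a multiplexed cis-promoter reporter library read endogenous FOXA2 activity. After 24 h compound exposure, reporter mRNA was quantified by RT-PCR, HpaI digestion and capillary electrophoresis. Bidirectional fit against DMSO.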

Test [8] is described as follows: ATG_FoxO_CIS: Attagene CIS-FACTORIAL HepG2 Assay for human Forkhead box O (FoxO) (AID 2282943). The settings on record: HepG2 Attagene cis-reporter, FoxO element, mRNA; actives raise or lower the signal. Summed up:
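Endogenous transcription factor activity read from multiplexed cis-promoter reporter transcripts in transiently transfected HepG2, 24 h after dosing. Reporter RNA measured via RT-PCR plus capillary electrophoresis of FAM-labeled products; gain or loss relative to DMSO.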

A short description of test [9]: ATG_GLI_CIS: Attagene CIS-FACTORIAL HepG2 Assay for human Zinc Finger Protein GLI1 (AID 2282945). Particulars: HepG2, Attagene cis-factorial reporter mRNA, GLI element; actives raise or lower the signal. Summed up: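 Bidirectional curve fits relative to DMSO, using reporter mRNA levels from RT-PCR plus capillary electrophoresis. Cells were HepG2 transiently carrying cis-regulated reporter constructs, harvested 24 h after dosing.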

The nature of test [10]: ATG_ISRE_CIS: Attagene CIS-FACTORIAL HepG2 Assay for human Interferon Regulatory Factor 1 (IRF1) binding to an Interferon-Stimulated Response Element (ISRE) (AID 2282948). Particulars: HepG2 ISRE cis-reporter (Attagene), mRNA transcription readout; actives raise or lower the signal. The method, boiled down: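 Cell-based cis-reporter assay; HepG2; 24 h exposure; reporter mRNA by RT-PCR plus capillary electrophoresis fluorescence; activity in either direction scored relative to DMSO.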

Test [11] in a line: ATG_M_32_CIS: Attagene CIS-FACTORIAL HepG2 Assay for M32 Transcription Factor (Internal Marker) (AID 2282949).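 Also: background control marker of the multiplexed CIS panel rather than a real target.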 The settings on record: HepG2 Attagene cis-factorial M32 reporter, mRNA; actives raise or lower the signal. The method, boiled down: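 Following 24 h chemical exposure of HepG2 cells transiently expressing cis-promoter reporter constructs, reporter transcript levels were determined by RT-PCR with fluorescent labelling and capillary electrophoresis, then fitted bidirectionally against DMSO.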

Test [12] in a line: ATG_M_06_CIS: Attagene CIS-FACTORIAL HepG2 Assay for M06 Transcription Factor (Internal Marker) (AID 2282950). Particulars: HepG2 Attagene CIS-FACTORIAL M06 internal marker reporter; actives raise or lower the signal. The method, boiled down: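 Cells (HepG2, transiently carrying cis-driven reporter units) receive chemical for 24 h before RNA isolation. Reporter cDNA is PCR-amplified, FAM-labelled by primer extension, HpaI-digested and sized on a capillary analyser.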

The target of test [13] is Hypoxia-inducible factor 1-alpha (Homo sapiens) (UniProt Q16665). The test can be described thus: ATG_HIF1a_CIS: Attagene CIS-FACTORIAL HepG2 Assay for human Hypoxia Inducible Factor 1 (HIF1A) (AID 2282951). Particulars: HepG2 Attagene cis-factorial HIF1a reporter transcription; actives raise or lower the signal. The method, boiled down:
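HepG2 cells transiently transfected with multiple cis-regulated reporter transcription units measure endogenous transcription factor activity. After 24 h exposure, reporter mRNA is quantified by RT-PCR with 6-FAM labelling, HpaI digestion and capillary electrophoresis. Bidirectional fitting against DMSO.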

In test [14] the target is Hepatocyte nuclear factor 6 (Homo sapiens) (UniProt Q9UBC0). The test can be described thus: ATG_HNF6_CIS: Attagene CIS-FACTORIAL HepG2 Assay for human Hepatocyte Nuclear Factor 6 (HNF6) (AID 2282952). The settings on record: HepG2 Attagene cis-factorial HNF6 reporter transcription; actives raise or lower the signal. The method, boiled down:
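HepG2 cells transiently transfected with cis-element-driven multiplexed reporter units measuring endogenous transcription factor activity. After 24 h exposure, reporter mRNA quantified by RT-PCR, FAM-labelled fragments and capillary electrophoresis; bidirectional fitting versus DMSO.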

In test [15] the target is Heat shock factor protein 1 (Homo sapiens) (UniProt Q00613). The test can be described thus: ATG_HSE_CIS: Attagene CIS-FACTORIAL HepG2 Assay for human Heat Shock Transcription Factor 1 (HSE) (AID 2282953). The settings on record: HepG2 HSE cis-reporter, Attagene RNA transcription; actives raise or lower the signal. Summed up:
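Liver-derived HepG2 cells carry transiently introduced multiple reporter units governed by cis promoters. Reporter RNA measured 24 h post-dose through reverse transcription, PCR amplification, fluorescent labelling and capillary electrophoresis, normalised to DMSO.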

Test [16] can be described thus: ATG_MRE_CIS: Attagene CIS-FACTORIAL HepG2 Assay for human Metal Responsive Element (MRE) (AID 2282954). The settings on record: HepG2 MRE cis-reporter transcription, Attagene multiplex; actives raise or lower the signal. The method, boiled down:
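After a 24 h chemical exposure, transiently transfected HepG2 cells yield RNA whose reporter sequences are amplified, FAM-labelled and sized by capillary electrophoresis. Curves are fitted bidirectionally relative to DMSO.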

Test [17] can be described thus: ATG_PBREM_CIS: Attagene CIS-FACTORIAL HepG2 Assay for human Phenobarbital-responsive Enhancer Module (PBREM) (AID 2282955). The settings on record: HepG2 PBREM cis-reporter, Attagene multiplexed transcription; actives raise or lower the signal. Summed up: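 HepG2 cells transiently transfected with multiple cis-regulated reporter units measure endogenous transcription factor activity; 24 h compound exposure. Reporter mRNA quantified by RT-PCR, fluorescent labelling, HpaI digestion and capillary electrophoresis; bidirectional fit versus DMSO.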

Test [18] concerns the target Bile acid receptor (Homo sapiens) (UniProt Q96RI1). The test can be described thus: ATG_IR1_CIS: Attagene CIS-FACTORIAL HepG2 Assay for human Nuclear Receptor Subfamily 1 Group H Member 4 (NR1H4), IR1 submotif (AID 2282946). The settings on record: IR1 reporter transcription, actives raise or lower the signal. Summed up: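 Cells (human HepG2) carry transiently transfected cis-promoter reporter transcription units. Compounds are incubated 24 h, total RNA is reverse-transcribed and amplified, and labelled fragments are resolved by capillary electrophoresis. Curves use DMSO as baseline.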

The nature of test [19]: ATG_GRE_CIS: Attagene CIS-FACTORIAL HepG2 Assay for human Glucocorticoid Response Elements (GRE) (AID 2282947). Particulars: HepG2 GRE cis-reporter, Attagene multiplex mRNA; actives raise or lower the signal. Summed up:
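Assay uses human hepatoma HepG2 cells transfected with cis-promoter reporter units, exposed 24 h. mRNA from reporters detected by RT-PCR plus capillary electrophoresis; DMSO serves as negative control and baseline.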

Test [20] is described as follows: ATG_GATA_CIS: Attagene CIS-FACTORIAL HepG2 Assay for human GATA Binding Protein (AID 2282944). Particulars: HepG2 GATA cis-element reporter, Attagene multiplex mRNA; actives raise or lower the signal. Summed up:
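Transfected cis-reporter HepG2 cells were treated with chemicals for 24 hours. Total RNA was then converted to cDNA, amplified with reporter-specific primers and analysed by fluorescent capillary electrophoresis, using DMSO-treated wells as baseline.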

Broadly, the AC50 is the concentration giving half of the maximal activity seen.

Active and inactive are the calls of the source. The calls were made as follows: active = hit-call score of the fitted dose curve at least 0.9, where 1 is the maximum; inactive = score below 0.9.

Chain of Hepatocyte nuclear factor 3-beta (Homo sapiens) (Q9Y261 whole entry, looked up): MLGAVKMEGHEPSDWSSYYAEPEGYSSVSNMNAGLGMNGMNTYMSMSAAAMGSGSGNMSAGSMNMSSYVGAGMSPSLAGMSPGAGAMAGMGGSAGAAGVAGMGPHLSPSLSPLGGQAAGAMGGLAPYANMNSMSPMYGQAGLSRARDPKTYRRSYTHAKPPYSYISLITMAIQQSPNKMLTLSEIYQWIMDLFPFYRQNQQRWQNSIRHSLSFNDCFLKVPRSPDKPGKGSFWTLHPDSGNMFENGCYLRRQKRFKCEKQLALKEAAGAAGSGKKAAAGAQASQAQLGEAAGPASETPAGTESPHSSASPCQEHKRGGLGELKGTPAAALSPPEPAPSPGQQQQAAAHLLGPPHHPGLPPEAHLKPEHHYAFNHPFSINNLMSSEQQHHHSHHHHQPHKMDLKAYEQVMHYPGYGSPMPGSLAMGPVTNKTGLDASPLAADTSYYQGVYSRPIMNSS
Chain of Hypoxia-inducible factor 1-alpha (Homo sapiens) (Q16665 whole entry, looked up): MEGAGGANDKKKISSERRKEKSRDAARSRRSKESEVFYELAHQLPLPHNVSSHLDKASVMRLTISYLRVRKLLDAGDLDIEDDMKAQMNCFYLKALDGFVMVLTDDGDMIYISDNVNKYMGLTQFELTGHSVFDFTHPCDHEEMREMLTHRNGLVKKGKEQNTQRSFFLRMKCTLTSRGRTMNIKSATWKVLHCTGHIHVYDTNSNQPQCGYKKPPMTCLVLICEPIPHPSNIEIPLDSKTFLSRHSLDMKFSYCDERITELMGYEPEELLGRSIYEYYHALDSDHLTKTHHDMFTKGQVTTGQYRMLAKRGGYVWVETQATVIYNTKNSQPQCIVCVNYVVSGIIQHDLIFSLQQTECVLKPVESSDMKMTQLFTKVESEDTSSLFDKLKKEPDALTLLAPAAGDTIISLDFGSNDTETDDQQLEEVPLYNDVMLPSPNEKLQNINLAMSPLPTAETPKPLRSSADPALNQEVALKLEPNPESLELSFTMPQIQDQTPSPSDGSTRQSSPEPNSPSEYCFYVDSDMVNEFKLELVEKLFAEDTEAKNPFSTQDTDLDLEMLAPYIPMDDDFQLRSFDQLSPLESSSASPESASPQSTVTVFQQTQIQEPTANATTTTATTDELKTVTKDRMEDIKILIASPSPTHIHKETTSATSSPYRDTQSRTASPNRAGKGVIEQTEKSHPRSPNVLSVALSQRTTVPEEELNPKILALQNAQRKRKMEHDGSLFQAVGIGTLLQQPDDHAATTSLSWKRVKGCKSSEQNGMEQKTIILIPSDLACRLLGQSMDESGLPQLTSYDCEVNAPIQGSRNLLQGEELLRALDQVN
Chain of Hepatocyte nuclear factor 6 (Homo sapiens) (Q9UBC0 whole entry, looked up, the tested form may be a part): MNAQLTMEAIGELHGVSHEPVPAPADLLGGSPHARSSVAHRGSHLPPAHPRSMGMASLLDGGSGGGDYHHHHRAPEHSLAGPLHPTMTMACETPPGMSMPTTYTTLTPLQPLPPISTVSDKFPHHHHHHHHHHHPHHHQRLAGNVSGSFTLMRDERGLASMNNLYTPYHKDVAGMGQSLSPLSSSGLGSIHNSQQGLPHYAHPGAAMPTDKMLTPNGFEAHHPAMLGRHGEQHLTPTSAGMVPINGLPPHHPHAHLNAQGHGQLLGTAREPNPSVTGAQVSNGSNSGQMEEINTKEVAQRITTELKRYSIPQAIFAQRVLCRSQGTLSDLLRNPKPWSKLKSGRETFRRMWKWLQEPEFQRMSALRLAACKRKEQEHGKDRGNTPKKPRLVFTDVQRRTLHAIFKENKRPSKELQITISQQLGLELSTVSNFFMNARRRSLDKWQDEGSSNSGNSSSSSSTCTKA
Chain of Heat shock factor protein 1 (Homo sapiens) (Q00613 whole entry, looked up): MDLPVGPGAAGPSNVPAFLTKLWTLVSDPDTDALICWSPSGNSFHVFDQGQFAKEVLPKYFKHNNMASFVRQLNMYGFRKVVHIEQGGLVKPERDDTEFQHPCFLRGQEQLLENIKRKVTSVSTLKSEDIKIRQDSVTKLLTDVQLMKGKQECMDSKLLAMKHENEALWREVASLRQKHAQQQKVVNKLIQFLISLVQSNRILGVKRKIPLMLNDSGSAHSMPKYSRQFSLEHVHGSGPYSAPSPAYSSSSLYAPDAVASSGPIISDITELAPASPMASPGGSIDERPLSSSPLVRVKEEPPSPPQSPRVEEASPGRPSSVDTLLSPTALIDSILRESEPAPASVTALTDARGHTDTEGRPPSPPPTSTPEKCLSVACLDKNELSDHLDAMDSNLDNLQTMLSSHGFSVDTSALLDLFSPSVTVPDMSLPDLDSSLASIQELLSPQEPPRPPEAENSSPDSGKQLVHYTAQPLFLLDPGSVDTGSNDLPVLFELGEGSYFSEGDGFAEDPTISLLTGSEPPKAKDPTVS
Chain of Bile acid receptor (Homo sapiens) (Q96RI1 whole entry, looked up, the tested form may be a part): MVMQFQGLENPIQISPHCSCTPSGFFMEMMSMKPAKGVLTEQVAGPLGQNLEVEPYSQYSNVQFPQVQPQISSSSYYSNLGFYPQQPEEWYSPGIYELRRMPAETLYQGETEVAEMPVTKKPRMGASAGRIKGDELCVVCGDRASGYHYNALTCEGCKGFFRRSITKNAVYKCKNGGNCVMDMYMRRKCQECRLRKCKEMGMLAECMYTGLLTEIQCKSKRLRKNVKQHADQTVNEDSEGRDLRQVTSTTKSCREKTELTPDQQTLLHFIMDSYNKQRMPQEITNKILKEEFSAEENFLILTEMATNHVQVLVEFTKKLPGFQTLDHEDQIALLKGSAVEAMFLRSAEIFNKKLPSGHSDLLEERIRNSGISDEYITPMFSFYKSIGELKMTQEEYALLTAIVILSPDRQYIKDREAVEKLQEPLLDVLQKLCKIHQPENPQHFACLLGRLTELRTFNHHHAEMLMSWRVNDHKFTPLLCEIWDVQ

Turning to `Cc1cc(C)c(C)c(O)c1`, the result in test [1], in [2], in test [3], in test [4], in test [5] and in test [6] was inactive. Further, the molecule was classed as inactive in [7], in test [8], in test [9], in test [10], in test [11] and in test [12]. The molecule was classed as inactive in test [13], in test [14], in test [15], in [16] and in test [17].

Consider `CCOC(F)(F)C(F)(F)C(F)(F)C(F)(F)F`, for which the result in test [1], in [2], in test [3], in [4], in test [5] and in test [6] was inactive. The molecule was classed as inactive in test [7], in [8], in test [9], in test [18], in test [19] and in [10]. In addition, the call in test [11], in test [12], in test [13], in test [14], in [15] and in [16] was inactive. Besides, the outcome in [17] was inactive.

Regarding `CCN(CCC#N)c1ccc(N=Nc2c(Cl)cc([N+](=O)[O-])cc2Cl)cc1`, the result in [1], in test [2], in test [3], in test [4], in [5] and in test [6] was inactive. The call in [7], in [20], in test [9], in test [18], in test [19] and in test [10] was inactive. For the same molecule, the result in [11], in [12], in [14], in test [15], in test [16] and in [17] was inactive. In addition, the AC50 in [13] was 43.3 µM (active).

Turning to `Cn1c([N+](=O)[O-])cnc1COC(N)=O`, the outcome in test [1], in [2], in [3], in [4], in test [5] and in test [6] was inactive. For the same molecule, the result in [7], in test [20], in [9], in test [19], in [10] and in test [11] was inactive. Further, the outcome in test [12], in [14], in test [15], in test [16] and in [17] was inactive.

For the molecule `O=S1(=O)OC(c2ccc(O)cc2)(c2ccc(O)cc2)c2ccccc21`, the result in [1], in test [2], in test [3], in [4], in test [6] and in test [7] was inactive. The molecule was called inactive in test [8], in test [9], in test [10], in test [12], in test [13] and in test [14]. For the same molecule, the result in test [16] and in test [17] was inactive. The AC50 in [5] is 53.4 µM (active).

For the molecule `COC(=O)/C=C/C(C)=C\C=C\C(C)=C\C=C\C=C(C)\C=C\C=C(C)\C=C\C(=O)O`, the result in [1], in [2], in test [3], in test [4], in [5] and in [6] was inactive. In addition, the outcome in [7], in [20], in test [9], in test [18], in test [19] and in test [10] was inactive. In addition, the result in [11], in test [12], in [13], in test [14], in test [15] and in [16] was inactive. In addition, the result in test [17] was inactive.

Take `Cc1cc(C)c(C(=O)O)c(C)c1`: the result in test [1], in [2], in test [3], in test [4], in [5] and in test [6] was inactive. Besides, the outcome in [7], in [20], in test [9], in test [19], in test [10] and in test [11] was inactive. The molecule was called inactive in test [13], in [14], in [15], in test [16] and in [17].

(Values after PubChem BioAssay (EPA / NIEHS).)
